Experimental data taken from PubChem BioAssay.
The source made the active and inactive calls. Unless noted, how the calls were made is not given here.

Legend:
[1] = system: XIP peptide (Xip251-270) binding; assay: XIP fragment 251-270 binding compounds – biochemical, small-molecule microarray, fluorescence 635/667 nm, 0.1 µg/mL protein, primary screen (AID 1182); conditions: fluorescent protein binding, 635 nm, higher = more signal, called active from +8 up or from −8 down
[2] = system: XIP peptide (Xip251-270); assay: compounds binding XIP fragment 251-270 – biochemical, small-molecule microarray, fluorescence 635/667 nm, 0.5 µg/mL protein, primary screen (AID 1183); conditions: fluorescence 635 nm, higher = more signal
[3] = blood-stage malaria parasite viability loss – strain 3D7, DAPI fluorescence, 100 nL, primary screen (AID 1184);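 further: parasites grown inside human red blood cells in medium with human serum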; conditions: P. falciparum 3D7 growth, 3 d, higher = more signal
[4] = biological target: Homeobox protein Hox-A13 (Mus musculus) (UniProt Q62424); assay: disruptors of Hoxa13 oligonucleotide interaction – biochemical, fluorescence polarization, labeled oligonucleotide, primary screen (AID 1185); conditions: Hoxa13:DNA binding, 15 min, higher = more signal, called active from +8 up or from −8 down
Chain of Homeobox protein Hox-A13 (Mus musculus) (Q62424 whole entry, looked up): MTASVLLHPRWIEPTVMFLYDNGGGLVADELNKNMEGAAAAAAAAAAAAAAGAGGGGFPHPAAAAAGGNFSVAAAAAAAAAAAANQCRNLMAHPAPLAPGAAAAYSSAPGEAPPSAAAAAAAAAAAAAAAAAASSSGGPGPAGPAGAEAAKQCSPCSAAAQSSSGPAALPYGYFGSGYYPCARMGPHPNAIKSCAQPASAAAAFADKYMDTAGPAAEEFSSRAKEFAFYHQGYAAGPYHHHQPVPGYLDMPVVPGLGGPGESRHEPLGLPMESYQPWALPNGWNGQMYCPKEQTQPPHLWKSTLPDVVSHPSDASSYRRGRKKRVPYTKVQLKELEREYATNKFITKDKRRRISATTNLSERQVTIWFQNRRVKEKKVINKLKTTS

[5] = blockers of DNA damage checkpoint Chk1 activation – imaging, HeLa, hydroxyurea, phospho-Chk1 antibody, percent positive cells, primary screen (AID 1186); conditions: hydroxyurea-induced phospho-Chk1 immunofluorescence imaging, higher = more signal
[6] = blockers of DNA damage checkpoint Chk1 activation – imaging, HeLa, hydroxyurea, phospho-Chk1 nuclear intensity, primary screen (AID 1187); conditions: hydroxyurea-induced phospho-Chk1 immunofluorescence imaging, higher = more signal

Row | SMILES | composite z-score [1] | composite z-score [2] | z-score [3] | z-score [4] | z-score [5] | z-score [6]
1 | COCCOC(=O)N1C(=O)[C@@]2(c3cc(C#CCNC(N)=O)ccc31)[C@H](C(=O)Nc1nc3ccccc3s1)[C@H]1C(=O)O[C@H](c3ccccc3)[C@H](c3ccccc3)N1[C@@H]2c1ccc(O)cc1 | -0.0637 (inactive) | 0.321 | 0.106 | -0.879 (inactive) | -0.0038 (inactive) | -0.0749 (inactive)
2 | C=CCN1C(=O)[C@@]2(O[C@@H](CCO)[C@H]([Si](C)(C)c3ccc(OC)cc3)[C@H]2C)c2cc(N3CCCCC3=O)ccc21 | 0.561 (inactive) | 0.625 | -2.42 | -6.02 (inactive) | -1.22 (inactive) | -0.485 (inactive)
3 | COC(=O)[C@@]1(Cc2ccc(F)cc2)[C@H]2c3cc(C(=O)N(C)C)n(Cc4ccsc4Br)c3C[C@H]2CN1C(=O)c1ccccc1 | 1.29 (inactive) | 0.102 | -1.75 | -5.36 (inactive) | -0.219 (inactive) | -1.12 (inactive)
4 | CC(C)(C)OC(=O)CC[C@@]1(C(=O)N2CCOCC2)N=C(c2ccc(OCCCO)cc2)O[C@@H]1c1ccccc1CN=[N+]=[N-] | 3.3 (inactive) | 0.838 | -2.12 | -4.94 (inactive) | 0.158 (inactive) | 0.291 (inactive)
5 | C=CCNC(=O)[C@H]1[C@@H]2C(=O)O[C@@H](c3ccccc3)[C@@H](c3ccccc3)N2[C@@H](c2ccc(O)cc2)[C@]12C(=O)N(C(=O)OCCOC)c1ccc(C#Cc3ccc(OC)cc3)cc12 | -0.184 (inactive) | 0.625 | -0.812 | -1.16 (inactive) | 0.0708 (inactive) | 0.21 (inactive)
6 | COc1ccc(C(=O)Nc2ccc(CN3C(=O)[C@]4(O[C@H](CC(=O)N(CCO)Cc5ccccc5)[C@@H]([Si](C)(C)c5ccc(OC)cc5)[C@@H]4C)c4ccccc43)cc2)cc1 | 0.321 (inactive) | 0.703 | -2 | -1.96 (inactive) | 0.274 (inactive) | 0.337 (inactive)
7 | COc1cc2c(cc1O)C(C)N(Cc1sc3ccccc3c1Cl)CC2 (configuration not stated) | -0.173 (inactive) | 0.547 | -1.37 | -3.39 (inactive) | -0.632 (inactive) | -0.817 (inactive)
8 | Cc1ccc(S(=O)(=O)N2[C@@H](c3ccccc3)C(C(=O)O)=C[C@H]2C(C)(C)C)cc1 | 1.11 (inactive) | 0.792 | -1.04 | -5.12 (inactive) | 0.694 (inactive) | 0.0696 (inactive)
9 | COc1cccc(C)c1NC(=O)O[C@H]1[C@H](OC(=O)Nc2ccc3c(c2)OCO3)[C@H](OC(=O)Nc2ccc3c(c2)OCO3)[C@@H](OC)O[C@@H]1CO | 0.574 (inactive) | 0.798 | -2.29 | -7.67 (inactive) | -0.698 (inactive) | -1.29 (inactive)
10 | COCCOC(=O)N1C(=O)[C@@]2(c3cc(C#CCNC(N)=O)ccc31)[C@H](C(N)=O)[C@H]1C(=O)O[C@H](c3ccccc3)[C@H](c3ccccc3)N1[C@@H]2c1ccc(O)cc1 | 0.201 (inactive) | -0.532 | 1.75 | -3.48 (inactive) | 0.319 (inactive) | 0.888 (inactive)
11 | CCCCC(=C=CC[C@H](O)c1cccc(OCCO)c1)C[C@H](O)c1cc(Cl)cc(Cl)c1O | 0.878 (inactive) | 0.592 | -1.16 | -4.28 (inactive) | -0.755 (inactive) | 0.0773 (inactive)
12 | C=CC[C@]12N=C(c3ccc(OCCCO)cc3)O[C@H]1c1ccccc1N(CCC)C2=O | -0.0641 (inactive) | 0.842 | -2.33 | -4.5 (inactive) | -0.206 (inactive) | -0.234 (inactive)
13 | O=C1O[C@@H](c2ccccc2)[C@@H](c2ccccc2)N2[C@@H](c3ccccc3OCCO)[C@]3(C(=O)Nc4ccc(C#CC5(O)CCCCCC5)cc43)[C@@H](C(=O)N3CCCCCCC3)[C@H]12 | 5.76 (inactive) | 0.878 | -2.38 | 4.83 (inactive) | 0.503 (inactive) | 0.639 (inactive)
14 | CCOC(=O)C[C@H]1[C@H](OC(=O)c2ccccc2-c2ccccc2)[C@@H](NC(=O)CC(C)C)c2cc(OCCCO)ccc2N1C(=O)c1ccccc1 | 0.539 (inactive) | 0.649 | -0.966 | -4.48 (inactive) | -0.439 (inactive) | -0.151 (inactive)
15 | O=C1O[C@H](c2ccccc2)[C@H](c2ccccc2)N2[C@H]1[C@@H](C(=O)N1CCCCCCC1)[C@]1(C(=O)Nc3ccc(C#CCCO)cc31)[C@H]2c1ccc(O)cc1 | 4.41 (inactive) | 0.976 | -0.189 | 1.85 (inactive) | -0.323 (inactive) | -0.279 (inactive)
16 | CC(C)[Si](C#Cc1ccccc1)(O[C@H](c1ccccc1)c1cn(Cc2ccccc2)nn1)C(C)C | 0.0554 (inactive) | 0.877 | -1.18 | -1.11 (inactive) | 0.0998 (inactive) | 0.124 (inactive)
17 | COc1ccc(CCNC(=O)[C@@H]2c3ccccc3C(=O)N(Cc3cc(F)cc(C(F)(F)F)c3)[C@H]2c2ccc(CO)cc2)cc1 | 0.614 (inactive) | 0.906 | -1.42 | -3.95 (inactive) | -0.0525 (inactive) | 0.275 (inactive)
